Reference: the supplement of paper PMC7411640
Counter-ions that a name gives are not always drawn.

System: MDA-MB-468
Assay: phospho-S6 immunofluorescence (DAPI-normalised), per-plate z-score; higher = higher phospho-S6 signal (less pathway suppression)
Conditions: 24 h
Description: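 GPCR-targeted compound library (MedChemExpress HY-L006) tested on MDA-MB-468 PTEN-null TNBC cells in 384-well plates at 0.1, 1 or 10 uM, combined with vehicle, GDC0941 450 nM or lapatinib 1 uM, for 24 h. Phospho-S6 (S240/244) immunofluorescence normalised to DAPI and expressed as a per-plate z-score; values are the mean of biological triplicates.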

Row | SMILES | phospho-S6 immunofluorescence (z-score) (co-treatment: GDC0941 450 nM) | phospho-S6 immunofluorescence (z-score) (co-treatment: lapatinib 1 uM) | phospho-S6 immunofluorescence (z-score) (co-treatment: vehicle)
1 | CNCC(=O)c1ccc(O)c(O)c1 [Adrenalone (hydrochloride)] (compound 10 µM) | 0.18 | 1.2 | 0.39
2 | CCN(CC)C(=O)c1ccc(C2=CC3(CCNCC3)Oc3cccc(O)c32)cc1 (compound 10 µM) | 0.32 | -0.78 | 0.88
3 | O=C1CC[C@@]2(O)[C@H]3Cc4ccc(O)c5c4[C@@]2(CCN3CC2CC2)[C@H]1O5 [Naltrexone (Hydrochloride)] (compound 10 µM) | 0.88 | 0.25 | 1.41
4 | O=C(O[C@H]1CN2CCC1CC2)N(Cc1cc(F)c(F)c(F)c1)c1cccc(F)c1 [Tarafenacin (D-tartrate)] (compound 10 µM) | 0.34 | -1.58 | 1.05
5 | O=C1CCC[C@@H]2[C@H]3CCCN4CCC[C@@H](CN12)[C@@H]34 [Matrine] (compound 10 µM) | -0.52 | -0.53 | -0.24
6 | O=C(C[S+]([O-])C(c1ccccc1)c1ccccc1)NO (configuration not stated) [Adrafinil] (compound 10 µM) | -0.02 | 0.28 | -0.05
7 | Cc1cccc(Cc2c[nH]cn2)c1C [Detomidine (hydrochloride)] (compound 10 µM) | -1 | 0.28 | 0.19
8 | NCCc1cc(O)c(O)cc1O [Oxidopamine (hydrobromide)] (compound 10 µM) | 0.33 | 2.77 | 2.94
9 | CC(C)[C@@H](CN1CC[C@@](C)(c2cccc(O)c2)[C@@H](C)C1)NC(=O)[C@H]1Cc2ccc(O)cc2CN1 [JDTic (dihydrochloride)] (compound 10 µM) | 0.26 | -2.5 | 0.81
10 | C=CCN1C[C@H](C(=O)N(CCCN(C)C)C(=O)NCC)C[C@@H]2c3cccc4[nH]cc(c34)C[C@H]21 [Cabergoline] (compound 10 µM) | 0.82 | -0.33 | -0.33
11 | CCN(CCCCO)C(C)Cc1ccc(O)cc1 (configuration not stated) [O-desmethyl Mebeverine alcohol (hydrochloride)] (compound 10 µM) | -0.73 | -0.03 | -0.64
12 | Cc1cccc(C(C)c2c[nH]cn2)c1C (configuration not stated) [Medetomidine (hydrochloride)] (compound 10 µM) | 0.08 | 0.79 | 0.41
13 | CC(C)C[C@H]1C(=O)N2CCC[C@H]2[C@]2(O)O[C@](NC(=O)[C@@H]3C=C4c5cccc6[nH]c(Br)c(c56)C[C@H]4N(C)C3)(C(C)C)C(=O)N12 [Bromocriptine (mesylate)] (compound 10 µM) | -3.83 | -3.57 | -1.61
14 | COc1ccc2c(c1)[nH]c1c(C)nccc12 [Harmine] (compound 10 µM) | -0.75 | -1.57 | -1.55
